# Experimental data as given in PubChem BioAssay AID1259311 (ICCB-Longwood Screening Facility, Harvard Medical School, 2017).
# Several values for one entry are separate records, joined by “and”; a condition that tells them apart may be missing. Equal entries are not always repeated. Hit rate of the full screen: of about 330,000 compounds, about 1,100 (0.33%) were called active. No stated cut-off is given here; in the data, active means inhibition above about 85%; inactive means the rest. Many of the other results were omitted from the sample, so actives are more common in it than they were. A structure can be active in one record and inactive in another.
# Assay: growth inhibition of S. aureus RN4220, primary screen, OD600 (AID 1259311);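 further: plate controls were untreated cells for no effect and reference antibiotic for full effect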
# Settings: OD600, 16 h, stronger effect = higher value
row,SMILES,inhibition
1,CCCCCn1c(=O)c(C(=O)NCc2ccccc2)c(O)c2ccccc21,-1.56% (inactive)
2,CC(CC(=O)Nc1ccc([N+](=O)[O-])cc1)=NNC(=O)C1CC12CCC2 (configuration not stated),3.47% (inactive)
3,Cc1ccc(N2C(=O)N3C(c4ccc(Br)cc4)C4C(=O)N(C(C)(C)C)C(=O)C4[C@]3(C)C2=O)cc1 (some centres not stated),5.35% (inactive)
4,O=C(Cn1cnc2ccccc21)NN=Cc1ccccn1,-0.52% (inactive)
5,Oc1ccc(Br)cc1C=Nn1c(COc2ccccc2)n[nH]c1=S,5.82% (inactive)
6,Cc1ccc(N2C(=O)C3N=NN(CC(=O)N4N=C(c5cccc6ccccc56)CC4c4ccccc4)C3C2=O)cc1 (configuration not stated),1.33% (inactive)
7,COc1ccc(C(C)=NOCC(=O)N2CC3(C)CC2CC(C)(C)C3)cc1 (configuration not stated),4.12% (inactive)
8,O=C(COC(=O)c1ccc(F)cc1)NCC1COc2ccccc2O1 (configuration not stated),-4.66% (inactive)
9,CC(=O)OC1CC[C@@]2(C)C(CCC3C4CCC(C(C)O)[C@@]4(C)CC(=O)C32)C1 (some centres not stated),3.21% (inactive)
10,COc1ccc(C2C=CCN(C(=O)Nc3ccccc3-c3ccccc3)CC(=O)N2Cc2ccc(F)cc2)cc1 (configuration not stated),4.3% (inactive)
11,CCOC(=O)C=c1sc(=Cc2c(OCC)ccc3ccccc23)c(=O)n1CC(=O)NCC1CCCO1 (configuration not stated),-2.12% (inactive)
12,CCn1c(/C=C/c2ccc([N+](=O)[O-])o2)nc2ccccc2c1=O,11.2% (inactive)
13,C#Cc1ccc(C2C=C(C(=O)N3CCOCC3)OC(OCC)C2CCCO)cc1 (configuration not stated),2.8% (inactive) and 5.16% (inactive)
14,COc1ccc(S(=O)(=O)Nc2ccc3c(c2)C(=O)N(C(C)CO)CC(C)C(CN(C)CC2CC2)O3)cc1 (configuration not stated),1.05% (inactive)
15,Cc1ccc(C=NNC(=O)CSc2nc3ccccc3c(=O)n2-c2ccccc2)s1,-0.0121% (inactive)
16,Cc1ccccc1NC(=O)C(C)ON=Cc1cccc([N+](=O)[O-])c1 (configuration not stated),4.13% (inactive)
17,O=C(NN=Cc1c[nH]c2ccccc12)c1[nH]c2ccc(Br)cc2c1-c1ccccc1,86.5% (active)
18,COC(=O)Cc1ccc(OCC(=O)NC2CCCC2)cc1,2.26% (inactive)
19,COC(=O)NN=C(C)c1ccc(Br)cc1,0.736% (inactive)
20,O=c1c2ccccc2nc(/C=C/c2ccc(F)cc2)n1-c1ccccc1O,97.2% (active)
21,CCCCCCCCCCCCn1ccc(=N)cc1,101% (active)
22,CCN1CC2C3C(=O)N(Cc4ccccc4)C(=O)C3[C@](C)(C1=O)N2C(=O)c1ccc(C)cc1 (some centres not stated),3.51% (inactive)
23,Cn1c(SCC(=O)NN=Cc2ccc([N+](=O)[O-])s2)nnc1-c1ccccc1,94.9% (active)

row,SMILES,inhibition
1,CCOc1ccc(Br)cc1C(=O)NN=Cc1c[nH]c2ccccc12,-6.23% (inactive)
2,Cc1nnc(SCC2=C(C(=O)O)N3C(=O)C(NC(=O)Cn4nc(C)c(Cl)c4C)C3SC2)s1 (configuration not stated),99.6% (active)
3,CNC(=O)C(=NO)c1ccccc1,0.94% (inactive)
4,OCCC1CC(O)C(O)[C@@]2(CCCc3ccccc3O2)O1 (some centres not stated),-1.69% (inactive) and 51.2% (inactive) and 98.7% (active)
5,Cc1cc(NC(=O)COc2ccc([N+](=O)[O-])cc2)no1,-0.977% (inactive)
6,CON=Cc1ccc(Sc2ccc(C)cc2)c([N+](=O)[O-])c1,-19% (inactive)
7,CN1CCc2c(sc(N=Cc3cc(Cl)ccc3O)c2C#N)C1,5.61% (inactive)
8,O=C(NN=Cc1ccsc1)c1cc(-c2cccs2)nc2ccccc12,2.77% (inactive)
9,CCc1ccc(NC(=O)c2ccc(Cn3cc([N+](=O)[O-])cn3)cc2)cc1,18.3% (inactive)
10,CCCn1c(=O)c(C(=O)Nc2cc(C)ccn2)c(O)c2ccccc21,8.88% (inactive)
11,COc1cccc(C=NNC(=O)CSCC(=O)Nc2ccccc2)c1O,3.38% (inactive)
12,COc1ccccc1CN1CCN(C(c2ccccc2)c2ccccc2)CC1,-0.651% (inactive)
13,COc1cccc(C=NNc2cc(-n3nc(C)cc3-c3ccccc3)ncn2)c1O,99.8% (active)
14,N#CC(=C(O)c1ccco1)c1ccccn1,2.69% (inactive)
15,O=C(Nc1nnc(-c2ccco2)o1)c1ccc(S(=O)(=O)N2CCOCC2)cc1,1.85% (inactive)
16,O=C(O)CC1(CC(=O)Nc2cccc(C(F)(F)F)c2)CCCC1,3.93% (inactive)
17,Cc1c(CN2CCC(CO)(CCOc3ccccc3)CC2)[nH]c2ccc(Cl)cc12,97.5% (active)
18,O=C(NC(Nc1nc2ccc([N+](=O)[O-])cc2s1)(C(F)(F)F)C(F)(F)F)c1ccccc1,100% (active)
19,O=C1C=C(c2ccc3ncccc3c2)CC(c2ccc(F)cc2)C1 (configuration not stated),-2.12% (inactive)
20,Cc1cc(C)n(C(=O)CCNC(=O)c2ccccc2Cl)n1,4.12% (inactive)
21,COc1ccc(NC(=O)ON=Cc2ccc(Br)cc2)cc1,5.53% (inactive)
22,CC(C)CC(NC(=O)c1[nH]cnc1C(=O)NC(C)C(=O)OC(C)(C)C)C(=O)OC(C)(C)C (configuration not stated),4.67% (inactive)
23,CC1(C)SC2C(NC(=O)COc3ccccc3)C(=O)N2C1C(=O)O (configuration not stated),99.8% (active)

row,SMILES,inhibition
1,CC1(C)CC(N2CCN(C(c3ccccc3)c3ccccc3)CC2)=CC(=[N+]2CCCCC2)C1,100% (active)
2,Cc1ccc(S(=O)(=O)N(Cc2cccc([N+](=O)[O-])c2)C(=O)N2CCN(C)CC2)cc1,2.8% (inactive)
3,CCOC(=O)C1(CCOc2ccccc2)CCN(Cc2cc(OC)cc(OC)c2)CC1,1.85% (inactive)
4,CN1CCN(N=Cc2nc(-c3ccccc3Cl)n3ccccc23)CC1,7.72% (inactive)
5,COc1ccc(-c2csc3ncnc(N4CCN(S(=O)(=O)c5ccccc5C#N)CC4)c23)cc1,96.6% (active)
6,O=C(c1ccncc1)c1ccc([N+](=O)[O-])cc1,75% (active)
7,Cc1[nH]n(-c2cccc(Cl)c2)c(=O)c1-c1ccc(Cl)cc1,106% (active)
8,O=C(CSc1nc2ccccc2c(=O)n1-c1ccc(F)cc1)NC1CC1,-2.32% (inactive)
9,CCOCC(=O)Nc1ncc(S(=O)(=O)c2ccc([N+](=O)[O-])cc2)s1,90.6% (active)
10,Cc1cccc(NC(=O)c2ccc([N+](=O)[O-])o2)c1,35.2% (inactive)
11,OCCC1CC(O)C(O)[C@]2(Cc3ccccc3O2)O1 (some centres not stated),1.1% (inactive) and -0.123% (inactive) and 7.32% (inactive)
12,COc1ccc(CCNC(=O)C(Sc2ccccn2)c2ccccc2)cc1OC (configuration not stated),4.13% (inactive)
13,Cc1ccc(OCC(=O)NN=Cc2cc([N+](=O)[O-])ccc2N2CCCCC2)cc1,15.8% (inactive)
14,CCCCCN1CC(O)=C(c2ccccc2)C1=N,7.74% (inactive)
15,CC1COc2ccccc2N1C(=O)c1ccc(F)cc1 (configuration not stated),1.99% (inactive)
16,Cc1nnc(SCC(=O)NC2CCCC2)s1,-0.203% (inactive)
17,c1ccc(C(c2ccccc2)N2CCN(Cc3nnnn3C3CCCCC3)CC2)cc1,-1.54% (inactive)
18,C=C[C@]1(C)CC(OC(=O)CSCCN(CC)CC)[C@]2(C)C(C)CC[C@]3(CCC(=O)C32)C(C)C1O (some centres not stated),101% (active)
19,COC(=O)c1cc(OC)ccc1-c1ccc(OC)cc1,-2.37% (inactive)
20,CNC(=S)NN=C(C)c1ccc(C(C)(C)C)cc1,0.974% (inactive)
21,COc1ccc(C=NN=Cc2ccc(OC)c(OC)c2)cc1OC,-1.08% (inactive)
22,O=C(c1cccc([N+](=O)[O-])c1)N1CCN(Cc2ccccc2)CC1,2.33% (inactive)
23,Cc1nn(Cc2ccc(F)cc2)c(Cl)c1C=NNC(=O)c1cccnc1,4.34% (inactive)

row,SMILES,inhibition
1,Cc1ccc(C=NNC(=O)CSc2nc3ccccc3n2C)s1,0.496% (inactive)
2,CC1CN(C(C)CO)C(=O)c2cccc(NC(=O)Nc3ccc(C(F)(F)F)cc3)c2OC1CN(C)C (configuration not stated),0.322% (inactive)
3,Cc1nc2cc(NC(=O)Nc3cccc(F)c3)ccc2n1C,2.6% (inactive)
4,Cc1[nH]c2ccccc2c1C=NNC(=O)CNC(=O)c1cccs1,2.5% (inactive)
5,COc1ccc(-c2nnc(NC(=O)CS(=O)(=O)c3ccc(Cl)cc3)o2)c(OC)c1,3.79% (inactive)
6,C#CCOCCOCCOCCNc1nc(N2CCN(C(=O)C(Cc3cc4ccccc4[nH]3)n3cc(C(N)CC(C)C)nn3)CC2)nc(N2CCN(C(=O)C(Cc3ccc(O)cc3)n3cc(C(N)C(C)CC)nn3)CC2)n1 (configuration not stated),-1.75% (inactive)
7,CC=C(C)C(=O)NCCN1C2=NCC(C(C)C)N2CC1Cc1ccc(O)cc1 (configuration not stated),5.17% (inactive)
8,COc1cc(NS(=O)(=O)c2ccc(NC(=O)c3ccc([N+](=O)[O-])cc3)cc2)ncn1,2.54% (inactive)
9,S=C(Nc1ccccc1)Nc1ccc2ccccc2c1,-8.9% (inactive)
10,Cc1cc(C)cc(C(=O)NC2C(=O)N3C(C(=O)O)=C(CSc4nnc(C)s4)CSC23)c1 (configuration not stated),99.5% (active)
11,O=C(CN1CCSCC1)NN=Cc1ccc(F)cc1F,6.36% (inactive)
12,Cc1nnc(SCC(=O)Nn2cnnc2)s1,2.92% (inactive)
13,Cc1cccc(C(=O)Oc2ccccc2C=NNc2ccc([N+](=O)[O-])cc2)c1,-8.66% (inactive)
14,CC(=NNC(=O)CNS(=O)(=O)c1ccc(C)cc1)c1cccc([N+](=O)[O-])c1,-3.24% (inactive)
15,Cc1cccc(NC(=S)NN=C(c2ccccc2)C(C)C)c1,-4.52% (inactive)
16,CC(C)(C)OC(=O)NC(Cc1ccccc1)C(=O)NC(CO)C(O)C1CC1C(=O)NC1CC1 (configuration not stated),2.57% (inactive)
17,CCCCC1CC1C(NC(=O)c1ccccc1)c1ccccc1C(F)(F)F (configuration not stated),9.97% (inactive)
18,Cc1ccc(NS(=O)(=O)c2cc([N+](=O)[O-])ccc2NN=Cc2sc(N3CCOCC3)nc2-c2ccccc2)c(C)c1,-5% (inactive)
19,COc1cccc(NC(=S)N(Cc2ccc(C)cc2)Cc2ccccn2)c1,2.66% (inactive)
20,O=C(CCl)N(Cc1cccc([N+](=O)[O-])c1)c1cccc(Cl)c1,94.9% (active)
21,O=C(Nn1cnnc1)c1ccc([N+](=O)[O-])cc1,4.07% (inactive)
22,CC(NC(=O)c1nc[nH]c1C(=O)NCCCCCNC(=O)OC(C)(C)C)c1ccccc1 (configuration not stated),8.53% (inactive) and 1.7% (inactive)
23,CCC1=C2CCC3C(=O)N(CC)C(=O)C3C2[C@@]2(Cc3ccccc3)C(=NCCOC)OC(=O)N2C1=O (some centres not stated),4.23% (inactive)
